The values that follow come from PubChem BioAssay AID504621 (Broad Institute, 2011).

In all, about 310,000 compounds went through this assay and about 970 (0.31%) were called active.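 How the source made its calls: active means every replicate shows inhibition above about 80%, whatever the replicate mean (limit read from the data); inconclusive means mean inhibition reaches the set limit but some replicate falls short; inactive means the rest.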 What follows is part of a selection rich in actives, with near analogues and random picks from the rest.

This test is described as follows: growth inhibition of PfHsp90-expressing yeast, primary screen, antimalarial PfHsp90 inhibitor project, S. cerevisiae, BacTiter-Glo luminescence, single point, set 2 (AID 504621).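 Further: yeast relying on Plasmodium falciparum Hsp90 in place of its own; 0% = DMSO neutral controls and 100% = 20 µM radicicol positive controls.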 The conditions noted are these: BacTiter-Glo ATP, 48 h, at 9.4 µM, stronger effect = higher value, yeast lacking PDR1 and PDR3 efflux regulators.
As usually defined, the inhibition is the relative decrease from the control value, in per cent. Regarding `Oc1c(CN2CCCC2)cc(COCc2ccccc2)c2cccnc12`, the inhibition is 16.4% (inactive).
To `COc1cccc(/C=N/Nc2cc(C)nc(-c3ccccc3O)n2)c1O` belongs -15.4% (inactive); to `c1ccc(C(=NNc2nc3ccccc3s2)c2ccccn2)cc1`, 108% (active); to `Cc1ccc(S(=O)(=O)c2cc3c(=O)n4cccc(C)c4nc3n(CCc3ccccc3)c2=N)cc1C`, 0.767% (inactive).
With `COc1ccc(-c2nn(-c3ccccc3)cc2/C=N/Nc2ccccn2)cc1OC`, the inhibition is -22% (inactive).
The value for `CCCCN(CCCC)CCC(O)c1cc2c(Cl)cc(Cl)cc2c2cc(C(F)(F)F)ccc12` (stereo not given) was 110% (active); that for `O=C(Nc1ccccc1)c1ccco1` was 1.65% (inactive).
The value for `C=CC(=O)Nc1ccc(Nc2ccnc(Nc3ccc(N4CCN(C)CC4)cc3)n2)cc1` was 1.37% (inactive); that for `COc1ccc(C2=Nn3c(nnc3-c3ccccc3OC)SC2)cc1OC1CCCC1` was 1.24% (inactive); that for `C/C(=N\NC(=O)Cc1ccc(Cl)cc1)c1ccccn1` was -4.85% (inactive).
Regarding `CCOc1ccc(NC(=O)c2nc(SCC)ncc2Cl)cc1`, the inhibition was 15.7% (inactive).
Turning to `COC[C@@H]1NS(=O)(=O)c2ccc(Br)cc2O[C@H]1c1ccccc1`, the inhibition is -9.7% (inactive).
The value for `CC(C)(C)OC(=O)N1CCC(C(=O)Nc2cccc(C(=O)NCCc3ccccc3)c2)CC1` was 5.32% (inactive).
To `COc1ccccc1NC(=O)N(O)C1(C#N)CCCCC1` belongs -17.6% (inactive); to `COc1ccc(OCc2cn3c(C)cc(C)nc3n2)cc1`, -13.7% (inactive); to `Cc1ccc(OCCCn2c(=O)oc3ccccc32)cc1`, -16.3% (inactive).
On to `O=S(=O)(NC1CCCCC1N1CCCCC1)c1ccc(Cl)cc1` (stereo not given), for which the inhibition was -25% (inactive).
To `CSCCC(NC(=O)COc1ccccc1)C(=O)OCc1ccc(Cl)cc1` (stereo not given) belongs 6.52% (inactive).
The value for `Oc1ccc(/C=N/N(Cc2ccccc2)c2ccccc2)cc1` was 96.6% (active); that for `Cc1[nH]n(-c2ccccc2)c(=O)c1N=Nc1ccccc1C(=O)N1CCCCC1` was 9.24% (inactive).
The value for `Oc1ccc2ccccc2c1N=Nc1nccs1` was 131% (active).
Consider `COc1cc(C(=O)NCc2ccncc2)cc(Br)c1OCc1ccccc1`, for which the inhibition was 46.3% (inactive).
Regarding `Cc1ccc2nc(-c3ccncc3)cc(C(=O)Nc3ccncc3)c2c1`, the inhibition was -8.61% (inactive).
To `Cc1ccc(-c2csc(C(C#N)=C(O)CN3CCN(C(=O)c4ccco4)CC3)n2)cc1` belongs 4.72% (inactive).
To `COc1ccc(/C=C/C(=O)c2ccc(OC)cc2O)cc1` belongs 3.31% (inactive); to `CCCCC(=O)Nc1ccc(C(=O)Nc2cc(C(F)(F)F)ccc2Cl)cc1`, -1.45% (inactive).
The value for `Cc1cccc(C)c1NC(=O)C(Cl)C(=O)c1ccccc1` (stereo not given) was 106% (active).
As to `Cc1c(NS(=O)(=O)c2cccc(C(=O)Nc3ccc(SC(F)F)cc3)c2)c(=O)n(-c2ccccc2)n1C`, the inhibition is -2.76% (inactive).
The value for `COc1cccc2c1C(=O)c1c(O)c3c(c(O)c1C2=O)CC(O)(C(C)=NNC(=O)c1ccc(Cl)c(Cl)c1)CC3OC1CC(N)C(O)C(C)O1` (stereo not given) was -3.52% (inactive); that for `O=C(Nc1ccc(Cl)cc1)Nc1nnc(/C=C/c2ccccc2)s1` was 8.47% (inactive); that for `CCCCCCCCCCOC(=O)Cn1c(COc2cccc(OC)c2)[n+](C)c2ccccc21` was -14.9% (inactive).
To `O=C(CC(O)(C(F)(F)F)C(F)(F)F)Nc1ccc(Cl)c(Cl)c1` belongs 123% (active); to `COc1ccc2sc(-c3ccc(N(C)C)cc3)c(C#CCO)c2c1`, 15% (inactive); to `O=C(CSc1ccc(-c2ccc(-n3cccn3)cc2)nn1)Nc1ccc([N+](=O)[O-])cc1`, 2.41% (inactive).
The value for `COc1ccc(Cn2cc(CN3CCS(=O)(=O)N(Cc4ccc(-c5cccc(Cl)c5)cc4)C(C)C3=O)nn2)cc1` (stereo not given) was -24.7% (inactive); that for `Cc1cccc(NC(=O)c2nc(S(=O)(=O)Cc3ccccc3)ncc2Cl)c1` was 98.3% (active); that for `COc1ccc(C(=O)Nc2cccc(/C=C(/CCC(=O)O)c3nc4ccccc4s3)c2)cc1` was -6.48% (inactive).
As for `O=C(CC1SCCNC1=O)Nc1ccc(Cl)c(Cl)c1` (stereo not given), the inhibition was 15% (inactive).
The value for `Cc1cccc(C=CC(=O)c2ccc(Cl)cc2)c1` was 5.15% (inactive); that for `CN(/N=C/c1ccccc1)C(=S)c1ccccc1` was -15.5% (inactive).
To `O=C(Nc1c(Br)cc2c(c1Br)Cc1cc([N+](=O)[O-])ccc1-2)C(Cl)Cl` belongs -28.5% (inactive).
The value for `Cc1cc(N=Nc2ccc3ccccc3c2)ccc1O` was 107% (active); that for `CCCCNC(=O)C(C)N(CCN(C)C)C(=O)CCCN1C(=O)NC(c2ccc(Cl)cc2)C(C(=O)OCc2ccccc2)=C1C` (stereo not given) was -3.34% (inactive); that for `COc1ccccc1C(=O)c1ccccc1C(=O)c1ccccc1` was -29.9% (inactive).
Take `O=C(Nc1nc(-c2ccco2)c(-c2ccco2)s1)c1ccco1`: the inhibition was 92% (active).
For the compound `C#CCOCCOCCOCCNc1nc(N2CCN(C(=O)Cn3cc(CCO)nn3)CC2)nc(N2CCN(C(=O)[C@H](CCCCN)n3cc(CCCC)nn3)CC2)n1`, the inhibition was -9.73% (inactive).
The value for `O=C(Nc1ccccc1Cl)/C(Cl)=C(\Cl)S(=O)c1ccccc1` (stereo not given) was 127% (active); that for `OCc1ccc(OCCCOc2cccc3cccnc23)cc1` was 24.6% (inactive).
To `CCCCCCCCCCOC(=O)Cn1c(COc2ccc(C)cc2)[n+](C)c2ccccc21` belongs 110% (active); to `CCN(/N=C/c1ccc(N(C)C)cc1)c1nc2ccccc2[nH]1`, 24% (inactive).
The value for `Cc1ccccc1NCC(=O)N/N=C\c1ccc([N+](=O)[O-])s1` was -6.37% (inactive); that for `O=C(/C=C/c1cccc([N+](=O)[O-])c1)N1CCN(Cc2ccccc2)CC1` was 0.555% (inactive); that for `S=c1[nH]nc(-c2cc(-c3ccccc3)n[nH]2)n1/N=C/c1c2ccccc2cc2ccccc12` was -28.2% (inactive).
On to `COC(=O)CC(CC(=O)OC)n1cccc1`, for which the inhibition is 10.4% (inactive).
In the case of `O=C(Nn1cnnc1)c1ccc([N+](=O)[O-])cc1`, the inhibition was 10.8% (inactive).
Turning to `Cc1cc(OCCCC(=O)Nc2cc(S(=O)(=O)N3CCOCC3)ccc2N2CCOCC2)ccc1Cl`, the inhibition is -7.69% (inactive).
On to `Cc1ccc(C)c(N2CCN(C(=O)CCc3nc(-c4cccc(C(F)(F)F)c4)no3)CC2)c1`, for which the inhibition was -1.63% (inactive).
With `O=S(=O)(NC1CC2CCC1C2)c1ccc(Cl)cc1` (stereo not given), the inhibition is 104% (active).
The value for `CN(C(=O)c1cccc(NC(=O)Cc2ccc(NC(=O)C3CCCN(C(=O)C4CCCC4)C3)cc2)c1)C1CCC1` (stereo not given) was 3.19% (inactive); that for `CC(=O)OCC1(O)CC23CCC4c5ccoc5CCC4(C)C2CCC1C3` (stereo not given) was -29.4% (inactive).
To `O=C(CSc1ccc(-c2ccco2)nn1)Nc1cccc(F)c1` belongs -6.54% (inactive).
To `O=C(c1ccccc1)N1N=C(c2ccccc2O)CC1c1ccc(Br)cc1` (stereo not given) belongs -6.75% (inactive); to `CCN(/N=C/c1ccccc1)c1cc(=O)n(C)c(=O)[nH]1`, -32.6% (inactive).
For `CCCCCCCCNS(=O)(=O)CCNC1CCCCC1`, the inhibition was 21.1% (inactive).
To `FC(F)(F)c1cnc(Oc2ccccc2-c2nnc(-c3ccc(Cl)cc3)o2)c(Cl)c1` belongs -8.43% (inactive); to `CN(C)S(=O)(=O)Oc1ccccc1C(=O)Nc1ccccc1Cl`, 15.5% (inactive).
To `O=C(CSc1ccc(-c2ccccn2)nn1)Nc1ccccc1` belongs 119% (active); to `CCCCC(=O)NC(c1ccc(OC)c(OC)c1)c1ccc2cccnc2c1O` (stereo not given), 25.2% (inactive); to `CCN1CCC(O)(/C=C/c2ccc(C)cc2)C(C(=O)/C=C/c2ccc(C)cc2)C1` (stereo not given), 19.6% (inactive).
The value for `COC1C(CO)OC(n2cnc3c(=S)nc(N)[nH]c32)C1O` (stereo not given) was 24.5% (inactive); that for `CSc1ncnc2c1ncn2CC(=O)C1CCC2C3CCC4=CC(=O)CCC4(C)C3CCC12C` (stereo not given) was 17% (inactive); that for `O=C1OCC2=C1C(c1ccc(Cl)cc1)c1cc3c(cc1O2)OCO3` (stereo not given) was -15.7% (inactive).
As for `Cc1ccc(S(=O)(=O)N2CCN(C(=O)COC(=O)/C=C/c3cccc(Cl)c3)CC2)c(C)c1`, the inhibition was 4.86% (inactive).
The value for `CCN(CC)CCCC(C)n1c2nc(=O)[nH]c(=O)c-2nc2cc(Cl)ccc21` (stereo not given) was -9.23% (inactive); that for `c1ccc2sc(NN=C3CCCC3)nc2c1` was 7.45% (inactive).
To `O=C1C=C(c2ccc(Cl)cc2)C(=O)N1Nc1ccccc1` belongs 134% (active).
To `Cc1nnsc1C(=O)N/N=C/c1ccccc1Cl` belongs 1.6% (inactive).
Consider `CC(C)NC(=O)c1ccc(Cl)cc1Cl`, for which the inhibition is -8.78% (inactive).
The value for `COCC(=O)N(C)[C@H]1C[C@H]2c3cc(Oc4ccccc4C)ccc3CCN2C(=O)[C@H]1[C@H](C)O` was -8.3% (inactive); that for `Cc1nc2nc(SCC(=O)NCc3ccco3)nn2c(C)c1Cc1ccccc1` was -0.223% (inactive).
The value for `C=CCOC(=O)N1CCC2CC1c1cc(-c3ccc(OC)cc3)ccc12` (stereo not given) was -3.16% (inactive); that for `O=C(O)C(CCc1ccccn1)c1ccccc1` (stereo not given) was -16% (inactive); that for `Oc1c(Cl)cc(Cl)c(Cl)c1Cc1c(O)c(Cl)cc(Cl)c1Cl` was 108% (active).
`C=CC[C@@H](Cc1ccc(F)cc1)C(=O)OC[C@H]1CCCN1C(=O)[C@H](CC=C)CC(=O)N(CCO)Cc1ccccc1`: the inhibition was 6.25% (inactive).
The value for `Cc1cccc(C)c1NC(=O)C(c1ccccc1)N1CC(=O)Nc2ccccc21` (stereo not given) was -3.52% (inactive); that for `COc1ccc(C(=O)/C=C/c2ccc(OC3CSC3)cc2)cc1` was 12.6% (inactive); that for `Oc1c(CN2CCN(c3ccc(F)cc3)CC2)cc(Cl)c2cccnc12` was 136% (active).
Consider `O=C(Cc1ccc(S(=O)(=O)N2CCOCC2)s1)Nc1ccc(Br)c(C(F)(F)F)c1`, for which the inhibition was 0.787% (inactive).
The value for `COc1ccc(CCN2CC(C(=O)OCC(=O)NCc3ccccc3Cl)CC2=O)cc1OC` (stereo not given) was -2.54% (inactive); that for `COc1ccc(/C=C/C(=O)c2cc(Br)ccc(=O)c2O)cc1` was 99.7% (active).
